Experimental data: the supplement of paper PMC12645437, “Orthogonal IMiD-Degron Pairs Induce Selective Protein Degradation in Cells” (ACS Chemical Biology, 2025)
Over roughly 8,300 sequences, “log2 fold change of degron read counts, EGFP-low vs EGFP+ sorted cells (limma voom), compound-induced degradation” has its median near -1.1; the highest 2% begin near 3.2. Many of the other results were omitted from the sample, so the highest values are more common in it than they were.

T1: CRBN, Q96SW2
T1 chain: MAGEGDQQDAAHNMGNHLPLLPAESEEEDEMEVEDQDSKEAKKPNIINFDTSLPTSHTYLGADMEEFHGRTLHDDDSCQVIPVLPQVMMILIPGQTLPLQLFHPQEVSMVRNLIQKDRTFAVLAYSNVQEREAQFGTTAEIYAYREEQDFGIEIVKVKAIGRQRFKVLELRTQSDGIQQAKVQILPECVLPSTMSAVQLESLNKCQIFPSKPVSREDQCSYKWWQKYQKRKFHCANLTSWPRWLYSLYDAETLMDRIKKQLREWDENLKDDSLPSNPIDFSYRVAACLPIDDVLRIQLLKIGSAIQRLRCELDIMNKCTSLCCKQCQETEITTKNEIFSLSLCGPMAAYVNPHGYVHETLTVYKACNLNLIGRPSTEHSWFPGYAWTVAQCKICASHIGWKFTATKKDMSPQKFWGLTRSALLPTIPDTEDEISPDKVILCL


Target: T1, CRBN, Q96SW2
Assay: log2 fold change of degron read counts, EGFP-low vs EGFP+ sorted cells (limma voom), compound-induced degradation; higher = more compound-induced degradation of the degron-EGFP fusion; degrons are variants of IKZF1/3 zinc finger 2; compound dose not given here
Conditions: Jurkat, 18 h
[1] = compound: compound 19 (5-tert-butyl-thalidomide)
[2] = compound: compound 22 (5-morpholino-thalidomide)
[3] = compound: compound 33 (diphenyl IMiD analogue)
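Also: pooled lentiviral library of zinc finger degron-EGFP fusions in mCherry-positive Jurkat cells, FACS-sorted after compound exposure, with degron abundance counted by next-generation sequencing.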

Sequence | log2 fold change of degron read counts [1] | log2 fold change of degron read counts [2] | log2 fold change of degron read counts [3] | log2 fold change of degron read counts (compound: thalidomide)
FNCNQCGRFFTQKGNLLRHIKL [46F_47N_49N_50Q_52G_53R_54F_55F_67L_, Q9UKT9] | -1.77 | -2.76 | -1.9 | -1.6
FRCPICGHIFTQKGNLLRHIKL [46F_47R_49P_50I_52G_53H_54I_55F_67L_, Q9UKT9] | -2.22 | -2.81 | -1.62 | -1.42
FLCEICGHQFTQKGNLLRHIKL [46F_47L_49E_50I_52G_53H_54Q_55F_67L_, Q9UKT9] | -3.24 | -3.62 | -3.53 | -2.18
LKCPICGFDCTQKGNLLRHIKL [46L_47K_49P_50I_52G_53F_54D_55C_67L_, Q9UKT9] | -1.99 | -1.82 | -1.08 | -0.789
FGCEICGHGFTQKGNLLRHIKL [46F_47G_49E_50I_52G_53H_54G_55F_67L_, Q9UKT9] | -2.33 | -2.62 | -2.89 | -2.42
FLCPICGRFFTQKGNLLRHIKL [46F_47L_49P_50I_52G_53R_54F_55F_67L_, Q9UKT9] | -1.24 | -1.32 | 0.143 | 0.16
FICPICGASFTQKGNLLRHIKL [46F_47I_49P_50I_52G_53A_54S_55F_67L_, Q9UKT9] | -0.0282 | 2.87 | 1.99 | 2.6
FECPICGASFTQKGNLLRHIKL [46F_47E_49P_50I_52G_53A_54S_55F_67L_, Q9UKT9] | 2.15 | -0.116 | 2.38 | 3.32
FVCPICGASFTQKGNLLRHIKL [46F_47V_49P_50I_52G_53A_54S_55F_67L_, Q9UKT9] | 0.995 | 2.78 | 2.19 | 3.08
FACPICGASFTQKGNLLRHIKL [46F_47A_49P_50I_52G_53A_54S_55F_67L_, Q9UKT9] | 3.73 | 2.44 | 1.48 | 1.61
FSCPICGASFTQKGNLLRHIKL [46F_47S_49P_50I_52G_53A_54S_55F_67L_, Q9UKT9] | 3.35 | 2.78 | 2.17 | 2.01
FRCPICGASFTQKGNLLRHIKL [46F_47R_49P_50I_52G_53A_54S_55F_67L_, Q9UKT9] | 1.96 | 1.71 | 1.79 | 1.78
FMCPICGASFTQKGNLLRHIKL [46F_47M_49P_50I_52G_53A_54S_55F_67L_, Q9UKT9] | 1.54 | 2.45 | 2.91 | 2.41
FCCPICGASFTQKGNLLRHIKL [46F_47C_49P_50I_52G_53A_54S_55F_67L_, Q9UKT9] | 3.32 | 2.71 | 2.44 | 2.37
FECNICGASFTQKGNLLRHIKL [46F_47E_49N_50I_52G_53A_54S_55F_67L_, Q9UKT9] | -0.173 | -1.42 | 0.849 | 1.86
FCCNICGASFTQKGNLLRHIKL [46F_47C_49N_50I_52G_53A_54S_55F_67L_, Q9UKT9] | 1.56 | 1.91 | 1.76 | 1.41
FQCPICGRGFTQKGNLLRHIKL [46F_47Q_49P_50I_52G_53R_54G_55F_67L_, Q9UKT9] | -0.816 | -0.908 | -0.112 | 1.8

Sequence | log2 fold change of degron read counts [1] | log2 fold change of degron read counts [2] | log2 fold change of degron read counts [3] | log2 fold change of degron read counts (compound: thalidomide)
FQCEICGAVFTQKGNLLRHIKL [46F_47Q_49E_50I_52G_53A_54V_55F_67L_, Q9UKT9] | 0.132 | 2.71 | 2.34 | 3.22
FGCDQCGAWFTQKGNLLRHIKL [46F_47G_49D_50Q_52G_53A_54W_55F_67L_, Q9UKT9] | -2.44 | -2.82 | -1.38 | -2.3
FMCEICGHQFTQKGNLLRHIKL [46F_47M_49E_50I_52G_53H_54Q_55F_67L_, Q9UKT9] | -3.75 | -3.29 | -1.95 | -1.87
FCCNQCGRVFTQKGNLLRHIKL [46F_47C_49N_50Q_52G_53R_54V_55F_67L_, Q9UKT9] | -2.29 | -2.57 | -2.1 | -2.12
FLCNQCGRCFTQKGNLLRHIKL [46F_47L_49N_50Q_52G_53R_54C_55F_67L_, Q9UKT9] | -1.41 | -1.61 | -3.08 | -2.11
FVCPQCGAIFTQKGNLLRHIKL [46F_47V_49P_50Q_52G_53A_54I_55F_67L_, Q9UKT9] | -2.01 | -1.63 | -0.464 | -0.946
FWCDICGASFTQKGNLLRHIKL [46F_47W_49D_50I_52G_53A_54S_55F_67L_, Q9UKT9] | 3.28 | 3.69 | 1.52 | -0.347
FWCPICGASFTQKGNLLRHIKL [46F_47W_49P_50I_52G_53A_54S_55F_67L_, Q9UKT9] | 3.29 | 3.64 | 2.28 | 1.35
FQCPICGASFTQKGNLLRHIKL [46F_47Q_49P_50I_52G_53A_54S_55F_67L_, Q9UKT9] | 2.55 | 2.88 | 2.76 | 3.79
FKCPICGASFTQKGNLLRHIKL [46F_47K_49P_50I_52G_53A_54S_55F_67L_, Q9UKT9] | 1.49 | -0.57 | -1.45 | 0.422
FDCPICGASFTQKGNLLRHIKL [46F_47D_49P_50I_52G_53A_54S_55F_67L_, Q9UKT9] | 3.04 | 1.06 | 1.22 | 1.9
FQCDICGASFTQKGNLLRHIKL [46F_47Q_49D_50I_52G_53A_54S_55F_67L_, Q9UKT9] | 1.07 | 1.92 | 1.15 | 2.99
FCCDICGASFTQKGNLLRHIKL [46F_47C_49D_50I_52G_53A_54S_55F_67L_, Q9UKT9] | 2.32 | 1.84 | 0.871 | 0.402
FECDICGASFTQKGNLLRHIKL [46F_47E_49D_50I_52G_53A_54S_55F_67L_, Q9UKT9] | 0.774 | -2.24 | -0.436 | -0.0103
FLCPICGASFTQKGNLLRHIKL [46F_47L_49P_50I_52G_53A_54S_55F_67L_, Q9UKT9] | 1.51 | 0.569 | 1.64 | 1.57
FNCPICGASFTQKGNLLRHIKL [46F_47N_49P_50I_52G_53A_54S_55F_67L_, Q9UKT9] | 2.84 | 1.58 | 1.33 | 0.876
FYCPICGASFTQKGNLLRHIKL [46F_47Y_49P_50I_52G_53A_54S_55F_67L_, Q9UKT9] | 3.25 | 3.43 | 2.54 | 1.24
